This note sets out measurements from the supplement of paper PMC11732987, “Enantioselective OTUD7B fragment discovery through chemoproteomics screening and high-throughput optimisation” (Communications Chemistry, 2025).

Holding throughout (experiment): log2 ratio of Biotin-Ahx-Ub-VS probe labelling (fragment/DMSO); higher = less target engagement (more negative = stronger competition), active = hit call of the paper (q ≤ 0.05, log2 ratio ≤ -1)
Holding throughout (settings): compound concentration: 200 uM; treatment time: 3 h

In one test the target is T1, OTUD6B (UniProt Q8N6M0).
T1 sequence (whole entry): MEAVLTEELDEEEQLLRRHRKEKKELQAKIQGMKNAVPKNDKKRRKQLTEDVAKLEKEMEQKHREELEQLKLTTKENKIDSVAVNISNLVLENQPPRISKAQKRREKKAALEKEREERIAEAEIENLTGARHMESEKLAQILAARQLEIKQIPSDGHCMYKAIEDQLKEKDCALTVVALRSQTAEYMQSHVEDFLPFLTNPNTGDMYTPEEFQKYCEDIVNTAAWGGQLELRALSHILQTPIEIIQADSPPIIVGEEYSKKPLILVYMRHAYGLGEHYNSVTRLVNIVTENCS
An outline of the steps: (§1)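 HEK293T lysate, 495 µg per sample in Tris/CHAPS/IGEPAL buffer with protease inhibitors, was treated in triplicate with fragment at 200 µM or vehicle for 3 h and then with Biotin-Ahx-Ub-VS at 0.5 µM final for 1 h. Labelled DUBs were NeutrAvidin-enriched, digested with LysC and trypsin, and run by diaPASEF LC-MS/MS. Spectronaut label-free quantities were global-median-normalised, and values are average log2 fragment/vehicle ratios by unpaired t-test on proteins with ≥2 unique peptides.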

The next test concerns the target T2, OTUD7B (UniProt Q6GQQ9).
T2 sequence (whole entry): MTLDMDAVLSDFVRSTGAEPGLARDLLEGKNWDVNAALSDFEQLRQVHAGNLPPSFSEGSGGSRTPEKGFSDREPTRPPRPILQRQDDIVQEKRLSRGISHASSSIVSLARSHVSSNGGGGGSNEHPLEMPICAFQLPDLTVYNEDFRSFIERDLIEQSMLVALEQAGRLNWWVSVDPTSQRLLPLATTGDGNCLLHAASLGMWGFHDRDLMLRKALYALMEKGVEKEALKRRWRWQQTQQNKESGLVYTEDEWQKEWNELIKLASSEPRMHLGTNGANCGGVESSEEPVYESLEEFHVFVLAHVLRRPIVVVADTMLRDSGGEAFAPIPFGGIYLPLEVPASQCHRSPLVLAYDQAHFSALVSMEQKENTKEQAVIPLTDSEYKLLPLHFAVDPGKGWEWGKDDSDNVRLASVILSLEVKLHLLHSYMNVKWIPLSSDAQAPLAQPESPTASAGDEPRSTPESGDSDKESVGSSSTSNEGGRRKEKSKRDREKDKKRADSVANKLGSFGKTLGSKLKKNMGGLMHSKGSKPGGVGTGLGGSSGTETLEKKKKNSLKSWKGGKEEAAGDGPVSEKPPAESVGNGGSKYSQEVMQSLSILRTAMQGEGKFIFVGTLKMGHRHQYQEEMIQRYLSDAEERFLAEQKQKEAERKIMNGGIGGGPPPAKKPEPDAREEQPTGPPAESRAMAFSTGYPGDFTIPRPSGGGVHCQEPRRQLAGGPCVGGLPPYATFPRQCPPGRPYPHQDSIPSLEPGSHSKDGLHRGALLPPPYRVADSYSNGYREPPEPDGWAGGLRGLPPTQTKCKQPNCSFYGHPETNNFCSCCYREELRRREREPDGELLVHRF
An outline of the steps:
as §1

A further test has as its target PRPF8 (UniProt Q6P2Q9). An outline of the steps:
as §1

The target of the next test is T3, PSMD7 (UniProt P51665).
T3 sequence (whole entry): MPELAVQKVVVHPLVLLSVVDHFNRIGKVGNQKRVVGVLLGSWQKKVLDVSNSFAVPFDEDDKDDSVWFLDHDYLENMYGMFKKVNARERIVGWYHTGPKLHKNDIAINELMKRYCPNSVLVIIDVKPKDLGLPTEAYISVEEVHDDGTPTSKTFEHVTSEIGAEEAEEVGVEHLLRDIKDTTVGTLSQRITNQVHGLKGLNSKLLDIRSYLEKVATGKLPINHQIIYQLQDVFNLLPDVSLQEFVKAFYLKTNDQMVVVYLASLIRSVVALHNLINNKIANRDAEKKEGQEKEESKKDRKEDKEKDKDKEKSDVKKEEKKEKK
The procedure, abridged: as §1

Another test has as its target UCHL1 (UniProt P09936). An outline of the steps:
as §1

A further test concerns the target T4, UCHL3 (UniProt P15374).
T4 sequence (whole entry): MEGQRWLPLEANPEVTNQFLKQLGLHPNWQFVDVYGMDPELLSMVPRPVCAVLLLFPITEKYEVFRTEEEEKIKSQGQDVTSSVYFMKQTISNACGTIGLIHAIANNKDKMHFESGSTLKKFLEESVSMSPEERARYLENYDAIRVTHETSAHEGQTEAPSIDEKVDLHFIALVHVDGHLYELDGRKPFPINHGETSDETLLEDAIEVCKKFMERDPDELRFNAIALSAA
An outline of the steps:
as §1

Another test addresses T5, UCHL5 (UniProt Q9Y5K5).
T5 sequence (whole entry): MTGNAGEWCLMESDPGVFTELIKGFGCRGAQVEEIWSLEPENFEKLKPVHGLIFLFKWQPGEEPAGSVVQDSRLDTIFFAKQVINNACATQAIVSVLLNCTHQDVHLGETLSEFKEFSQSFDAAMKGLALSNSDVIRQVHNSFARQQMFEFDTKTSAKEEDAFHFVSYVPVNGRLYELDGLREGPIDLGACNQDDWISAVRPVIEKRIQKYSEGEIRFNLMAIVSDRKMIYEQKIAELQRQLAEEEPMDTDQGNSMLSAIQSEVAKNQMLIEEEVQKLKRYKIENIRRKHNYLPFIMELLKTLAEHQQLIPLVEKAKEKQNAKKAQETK
The procedure, abridged:
as §1

A further test addresses USP10 (UniProt Q14694). An outline of the steps: as §1
A further test addresses T6, USP15 (UniProt Q9Y4E8).
T6 sequence (whole entry): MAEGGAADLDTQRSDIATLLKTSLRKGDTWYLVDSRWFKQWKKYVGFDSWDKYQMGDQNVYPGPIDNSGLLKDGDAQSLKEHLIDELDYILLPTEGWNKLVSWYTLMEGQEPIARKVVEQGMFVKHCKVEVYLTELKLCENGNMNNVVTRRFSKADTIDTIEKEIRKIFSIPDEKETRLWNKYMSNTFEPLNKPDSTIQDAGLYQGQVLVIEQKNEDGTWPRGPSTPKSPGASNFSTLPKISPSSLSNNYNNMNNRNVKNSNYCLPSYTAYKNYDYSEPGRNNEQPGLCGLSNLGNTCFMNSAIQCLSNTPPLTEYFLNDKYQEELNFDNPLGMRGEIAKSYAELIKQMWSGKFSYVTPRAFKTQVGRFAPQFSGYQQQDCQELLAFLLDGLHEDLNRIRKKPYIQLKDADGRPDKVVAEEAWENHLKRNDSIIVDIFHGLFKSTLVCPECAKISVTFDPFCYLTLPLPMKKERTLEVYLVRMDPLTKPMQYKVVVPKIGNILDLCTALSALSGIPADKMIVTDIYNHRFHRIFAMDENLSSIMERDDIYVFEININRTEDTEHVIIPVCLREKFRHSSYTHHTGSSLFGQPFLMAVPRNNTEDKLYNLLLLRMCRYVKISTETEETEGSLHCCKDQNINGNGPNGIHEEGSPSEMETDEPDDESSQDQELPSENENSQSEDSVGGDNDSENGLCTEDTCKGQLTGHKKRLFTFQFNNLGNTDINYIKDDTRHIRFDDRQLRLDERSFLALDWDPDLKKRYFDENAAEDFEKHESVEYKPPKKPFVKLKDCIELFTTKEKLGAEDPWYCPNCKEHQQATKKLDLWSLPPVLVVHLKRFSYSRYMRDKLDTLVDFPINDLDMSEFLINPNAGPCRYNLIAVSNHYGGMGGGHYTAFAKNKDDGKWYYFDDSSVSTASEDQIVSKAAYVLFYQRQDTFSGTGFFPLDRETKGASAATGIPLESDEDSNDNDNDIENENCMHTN
The procedure, abridged:
as §1

The next test addresses USP16 (UniProt Q9Y5T5). The procedure, abridged:
as §1

A number with no mark means an inactive call.

UCHL1, sequence (P09936 whole entry, looked up): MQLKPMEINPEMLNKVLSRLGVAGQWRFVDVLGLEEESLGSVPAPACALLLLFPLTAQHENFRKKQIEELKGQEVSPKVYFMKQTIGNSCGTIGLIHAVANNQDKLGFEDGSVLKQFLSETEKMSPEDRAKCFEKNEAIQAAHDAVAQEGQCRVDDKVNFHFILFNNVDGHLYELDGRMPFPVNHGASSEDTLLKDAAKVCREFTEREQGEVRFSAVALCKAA
USP16, sequence (Q9Y5T5 whole entry, looked up): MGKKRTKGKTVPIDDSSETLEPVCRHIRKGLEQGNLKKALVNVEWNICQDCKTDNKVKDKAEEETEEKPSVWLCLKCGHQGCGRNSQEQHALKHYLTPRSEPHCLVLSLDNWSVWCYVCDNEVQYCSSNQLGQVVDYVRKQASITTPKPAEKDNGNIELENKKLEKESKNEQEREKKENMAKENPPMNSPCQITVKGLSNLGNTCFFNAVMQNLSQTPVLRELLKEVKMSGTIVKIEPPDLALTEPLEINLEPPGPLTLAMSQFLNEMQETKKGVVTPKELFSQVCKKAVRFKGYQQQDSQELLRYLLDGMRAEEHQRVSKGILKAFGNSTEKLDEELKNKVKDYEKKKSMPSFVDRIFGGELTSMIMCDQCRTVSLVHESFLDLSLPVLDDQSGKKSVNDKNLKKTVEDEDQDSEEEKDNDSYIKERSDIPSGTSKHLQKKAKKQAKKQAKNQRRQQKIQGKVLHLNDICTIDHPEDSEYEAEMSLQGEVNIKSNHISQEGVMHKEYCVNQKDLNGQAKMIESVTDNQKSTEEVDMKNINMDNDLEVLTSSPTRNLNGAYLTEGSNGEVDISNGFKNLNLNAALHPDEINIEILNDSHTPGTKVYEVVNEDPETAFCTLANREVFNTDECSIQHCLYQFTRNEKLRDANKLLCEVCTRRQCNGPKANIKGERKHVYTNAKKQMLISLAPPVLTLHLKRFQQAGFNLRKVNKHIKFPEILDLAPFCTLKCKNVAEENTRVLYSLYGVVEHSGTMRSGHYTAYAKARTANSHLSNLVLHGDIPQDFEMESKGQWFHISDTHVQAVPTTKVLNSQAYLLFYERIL
USP10, sequence (Q14694 whole entry): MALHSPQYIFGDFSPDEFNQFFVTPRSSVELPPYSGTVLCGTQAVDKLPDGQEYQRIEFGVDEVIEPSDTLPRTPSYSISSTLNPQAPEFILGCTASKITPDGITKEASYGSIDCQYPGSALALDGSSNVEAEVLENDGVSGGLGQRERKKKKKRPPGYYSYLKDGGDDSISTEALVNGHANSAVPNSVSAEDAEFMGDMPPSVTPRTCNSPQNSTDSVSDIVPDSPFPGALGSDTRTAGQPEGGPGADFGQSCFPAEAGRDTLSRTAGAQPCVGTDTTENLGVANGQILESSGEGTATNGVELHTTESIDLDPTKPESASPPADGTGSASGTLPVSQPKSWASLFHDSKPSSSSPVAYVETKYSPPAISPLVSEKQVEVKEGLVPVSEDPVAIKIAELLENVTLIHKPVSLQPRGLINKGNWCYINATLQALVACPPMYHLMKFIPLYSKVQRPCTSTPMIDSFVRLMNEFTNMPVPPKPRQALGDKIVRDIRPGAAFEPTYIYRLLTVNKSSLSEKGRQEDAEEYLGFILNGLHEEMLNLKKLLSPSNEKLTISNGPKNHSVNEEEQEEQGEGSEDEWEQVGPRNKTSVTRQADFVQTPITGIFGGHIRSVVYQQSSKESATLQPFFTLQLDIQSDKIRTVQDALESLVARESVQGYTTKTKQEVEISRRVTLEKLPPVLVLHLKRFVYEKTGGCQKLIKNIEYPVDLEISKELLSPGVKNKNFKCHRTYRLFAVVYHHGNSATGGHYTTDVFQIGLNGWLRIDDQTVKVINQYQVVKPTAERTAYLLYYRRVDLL

In the case of `O=C(CCl)NC(Cn1ccccc1=O)c1ccccc1` (stereo not given), the “log2 ratio of Biotin-Ahx-Ub-VS probe labelling” value with OTUD6B is 0.102; with OTUD7B it was -0.332; with PRPF8, -0.224; in the test with PSMD7, -0.094; with UCHL1, -1.61 (active); with UCHL3, 0.233. The “log2 ratio of Biotin-Ahx-Ub-VS probe labelling” value with UCHL5 is -0.175; with USP10 it was -0.0324; with USP15 it was -0.0415; in the test with USP16, -0.972.
